Laboratory results published in PubChem BioAssay.

Biological target: NADPH oxidase 2 (Homo sapiens) (UniProt P04839)
Assay: compounds shifting NOX2 Amplex Red fluorescence – cell-based, HEK293-NOX2, PMA-stimulated, NOX inhibitor project, primary screen (AID 1159); note: test concentration not given here
Settings: 45 min, higher = more signal, called active from +8 up or from −8 down

NADPH oxidase 2 (Homo sapiens), sequence (P04839 whole entry, looked up): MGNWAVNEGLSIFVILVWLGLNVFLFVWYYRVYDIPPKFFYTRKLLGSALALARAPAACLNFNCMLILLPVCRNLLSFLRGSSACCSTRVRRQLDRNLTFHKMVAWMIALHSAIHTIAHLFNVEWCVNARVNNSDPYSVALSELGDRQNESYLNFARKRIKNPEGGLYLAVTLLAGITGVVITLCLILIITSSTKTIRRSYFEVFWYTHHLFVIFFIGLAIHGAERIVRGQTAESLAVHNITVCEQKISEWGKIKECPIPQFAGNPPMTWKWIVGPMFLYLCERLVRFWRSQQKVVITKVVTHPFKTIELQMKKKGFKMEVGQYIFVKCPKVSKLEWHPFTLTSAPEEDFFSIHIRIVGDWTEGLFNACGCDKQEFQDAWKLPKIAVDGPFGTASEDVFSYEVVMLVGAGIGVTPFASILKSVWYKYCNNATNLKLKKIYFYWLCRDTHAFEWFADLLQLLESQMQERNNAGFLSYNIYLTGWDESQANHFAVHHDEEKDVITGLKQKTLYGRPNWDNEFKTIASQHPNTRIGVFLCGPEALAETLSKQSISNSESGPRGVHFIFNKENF

z-score, inactive:
CC(C)[Si]1(C(C)C)O[C@@H](c2ccccc2)c2cc(-c3ccc(-c4ccc(Cl)c(Cl)c4)o3)nc(-c3ccccc3)c21 -0.364
OCCCC1=CC(c2cccs2)N(Cc2cc3c(cc2Br)OCO3)CC1 (stereo not given) -0.283
CCOC(=O)C[C@H]1[C@H](OC(=O)c2ccc(C(=O)c3ccccc3)cc2)[C@@H](NC(=O)c2ccc3ccccc3c2)c2cc(OCCCO)ccc2N1C(=O)Cc1ccc(OC)cc1 -0.992
C=C(CC1([C@@H](NP(=O)(c2ccccc2)c2ccccc2)[C@H]2C[C@@H]2CCCC)CC1)c1ccccc1 -0.538
COc1cc(COC(C)=O)ccc1OC(C)=O -4.55
C=C(CCCC)/C(=C/C[C@@H](OC(=O)c1ccncc1)c1ccc(OCCO)cc1)c1cc(C(=O)OC)ccc1OC -1.61
C=C(CCCC)C(=O)CC[C@@H](OC(=O)c1ccccc1-c1ccccc1C(=O)O)c1ccc(OCCO)cc1 2.45
COCCOC(=O)N1C(=O)[C@@]2(c3cc(C#CCC(C(=O)OC)C(=O)OC)ccc31)[C@H](C(=O)Nc1nc3ccccc3s1)[C@H]1C(=O)O[C@H](c3ccccc3)[C@H](c3ccccc3)N1[C@@H]2c1ccccc1OCCO 0.652
NC(=O)N1C(=O)C2C(C1=O)C1C=C(c3ccc(CO)cc3)C2C(c2cccs2)N1Cc1cccc(OC(F)(F)F)c1 (stereo not given) -1.02
COCCOC(=O)N1C(=O)[C@@]2(c3cc(C#CCNC(N)=O)ccc31)[C@H](C(=O)N1CCN(c3ncccn3)CC1)[C@H]1C(=O)O[C@H](c3ccccc3)[C@H](c3ccccc3)N1[C@@H]2c1ccc(OCCO)cc1 1.64
CCCc1cc2c(n1Cc1cc(F)cc(F)c1)C(C)C1CN(C(=O)c3ccccc3)C(C)(C(=O)OC)C21 (stereo not given) -1.69
CCCC[C@@H]1C[C@H]1[C@@H](NC(=O)c1ccco1)c1ccc(-c2ccccc2)cc1 -4.04
C=CC[C@@]12N=C(c3ccc(OCCCO)cc3)O[C@@H]1c1ccccc1N(C)C2=O -2.99
COC(=O)[C@@]1(Cc2ccccc2)N=C(c2ccc(OCCCO)cc2)O[C@H]1c1ccccc1 -5.76
COc1cccc(-c2cccc(=O)o2)c1 0.705
C=C[C@H](CO[Si](CC)(CC)CC)N(Cc1ccc(OC(C)=O)c(OC)c1)S(=O)(=O)c1ccc(Br)cc1 -2
NC(=O)NCC#Cc1ccc2c(c1)[C@]1(C(=O)N2)[C@H](c2ccc(O)cc2)N2[C@H](c3ccccc3)[C@H](c3ccccc3)OC(=O)[C@H]2[C@@H]1C(=O)O 0.879
COC(=O)C[C@H]1O[C@]2(C(=O)N(C)c3ccccc32)[C@@H](C)[C@@H]1[Si](C)(C)F -0.771
O=C1C2C=CC(C(O)c3cc(C(F)(F)F)cc(C(F)(F)F)c3)N(n3cnnc3)C2C(=O)N1Cc1ccccc1 (stereo not given) -0.497
Cc1nc2cc(Br)ccc2c(=O)o1 0.288
C=C(CCCC)/C(=C/C[C@@H](OC(C)=O)c1ccc(OCCO)cc1)c1cnc2ccccc2c1 -1.98
COc1cc2c(cc1O)C(C1CC1)N(Cc1sc3ccccc3c1Cl)CC2 (stereo not given) -4.57
COc1cc2c(cc1O)C(c1cccs1)N(C)CC2 (stereo not given) -4.66
CN1C=C(C(=O)OCCS(C)(=O)=O)C(C(=O)OCCS(C)(=O)=O)=CC(c2ccc(CO)cc2)=CC1C1CC1 (stereo not given) -2.88
Cc1ccc(N2C(=O)c3ccccc3[C@@H](C(=O)NC3CC3)[C@@H]2c2ccc(CO)cc2)nc1 0.355
O=C1C[C@@](C(=O)NCC(F)(F)F)(c2ccc([N+](=O)[O-])cc2)[C@@H](c2ccc(CO)cc2I)N1C1CCCCC1 0.979
Cc1ccc(S[C@]2(C(=O)NCCCN(C)C)CC(=O)N(Cc3cc(C(F)(F)F)cc(C(F)(F)F)c3)[C@@H]2c2ccc(CO)cc2)cc1 -0.373
C=C(COC)/C(=C/C[C@@H](OC(=O)c1ccncc1)c1ccc(CO)o1)c1cc(C(=O)OC)ccc1OC -0.631
C=C[C@H](OC)[C@@H](OC(=O)Nc1ccc(OC)cc1)c1ccc(O)c(F)c1 -1.5
COCCOC(=O)N1C(=O)[C@@]2(c3cc(C#CC4(O)CCCCCC4)ccc31)[C@H](c1ccccc1OCCO)N1[C@H](c3ccccc3)[C@H](c3ccccc3)OC(=O)[C@H]1[C@@H]2C(=O)N1CCN(c2ncccn2)CC1 0.342
C=CC(=C)[C@H]1Oc2ccccc2S(=O)(=O)N2CCC[C@@H]12 -0.0944
[N-]=[N+]=Nc1ccccc1[C@@H]1OC(c2ccc(OCCCO)cc2)=N[C@]1(Cc1ccccc1)C(=O)N1CCOCC1 -0.507
COCCOC(=O)N1C(=O)[C@@]2(c3cc(C#CCCO)ccc31)[C@H](C(N)=O)[C@H]1C(=O)O[C@H](c3ccccc3)[C@H](c3ccccc3)N1[C@@H]2c1ccc(O)cc1 0.463
C=C(C(=O)CC[C@@H](OC(=O)c1cccnc1)c1ccccc1OCCO)C(C)C -0.551
C=CCNC(=O)[C@H]1[C@@H]2C(=O)O[C@@H](c3ccccc3)[C@@H](c3ccccc3)N2[C@@H](c2ccccc2OCCO)[C@]12C(=O)Nc1ccc(C#CCC(C(=O)OC)C(=O)OC)cc12 1.62
